Measured values taken from PubChem BioAssay (Tox21).
Values joined by “and” are separate entries in the source; they are usually repeats but may differ in a detail not shown here. Equal entries are not always repeated. Some compounds were tested as several samples or in several runs, with calls that do not always agree. Active and inactive are the calls of the source. Where a call stands in place of a potency, no number is given. Unless noted, the call rests on the fitted dose curve; in most records, active means well fitted curve in the direction sought with a large enough effect in the repeat runs; inconclusive means weak or mixed curves; inactive means no such curve, though single readings can be large; an effect the other way counts as inactive or inconclusive.

How the values were obtained:
[1] = qHTS assay to identify small molecule antagonists of the thyroid receptor (TR) signaling pathway - cell viability counter screen (AID 743064); further: nearly all actives have a fitted effect of over 50% in size; further: potency means the concentration at half of the fitted maximal effect
Method in brief: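 In rat pituitary GH3.TRE-Luc reporter cells co-exposed to compound and 1 nM T3 for 23.5 h, cytotoxicity was assessed with CellTiter-Fluor in the same wells, read by fluorescence.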

[2] = qHTS assay to identify small molecule antagonists of the thyroid receptor (TR) signaling pathway (AID 743065); further: nearly all actives have a fitted effect of over 55% in size; further: potency means the concentration at half of the fitted maximal effect
Method in brief: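 Antagonism measured as loss of luciferase signal in GH3 cells stably carrying a TRE-luciferase reporter, co-treated with compound and T3 (1 nM final) for 23.5 h at 37 C. Viability was read in the same well by CellTiter-Fluor.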

[3] = system: thyroid hormone receptor (rat, GH3 cells); assay: qHTS assay to identify small molecule agonists of the thyroid receptor (TR) signaling pathway (AID 743066; calls by dose curve)
[4] = target: Estrogen receptor (Homo sapiens) (UniProt P03372); assay: qHTS assay to identify small molecule antagonists of the estrogen receptor alpha (ER-alpha) signaling pathway (AID 743069; active means well fitted curve in the direction sought with a large enough effect in the signal ratio in the repeat runs, not every such curve was filed as active; inconclusive means weak or mixed curves, or effect the other way; inactive means no such curve, though single readings can be large or run the other way; the % refers to the signal ratio; further: potency means the concentration at half of the fitted maximal effect)
Chain of Estrogen receptor (Homo sapiens) (P03372 whole entry, looked up): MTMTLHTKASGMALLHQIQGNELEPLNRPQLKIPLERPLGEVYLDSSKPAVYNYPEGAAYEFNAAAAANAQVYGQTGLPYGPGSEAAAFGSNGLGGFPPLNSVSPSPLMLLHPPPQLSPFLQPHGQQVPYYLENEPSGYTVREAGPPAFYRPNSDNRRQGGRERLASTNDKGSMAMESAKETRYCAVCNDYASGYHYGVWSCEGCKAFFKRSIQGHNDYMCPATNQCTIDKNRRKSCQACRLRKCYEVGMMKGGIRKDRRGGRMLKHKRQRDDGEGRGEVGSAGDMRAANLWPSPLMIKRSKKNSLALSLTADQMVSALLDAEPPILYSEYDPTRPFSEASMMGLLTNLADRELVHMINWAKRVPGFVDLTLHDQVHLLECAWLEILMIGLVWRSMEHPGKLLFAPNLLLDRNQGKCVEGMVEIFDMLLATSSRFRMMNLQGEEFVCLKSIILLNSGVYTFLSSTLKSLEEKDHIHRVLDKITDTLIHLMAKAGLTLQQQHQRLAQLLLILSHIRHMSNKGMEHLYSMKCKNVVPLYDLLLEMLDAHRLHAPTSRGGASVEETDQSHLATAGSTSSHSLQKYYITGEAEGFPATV
Method in brief: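 ER-alpha-UAS-bla GripTite HEK293 line; 2% charcoal-stripped FBS overnight; plated, 4 hr 37C/5% CO2; cpd in DMSO + 17beta-estradiol, 18 hr 37C; LiveBLAzer B/G FRET substrate 2 hr RT; fluorescence intensity.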

[5] = qHTS assay to identify small molecule antagonists of the estrogen receptor alpha (ER-alpha) signaling pathway - cell viability counter screen (AID 743074; calls by dose curve;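 further: HEK293 cells carrying ER-alpha-UAS-bla reporter stimulated with 17beta-estradiol; nearly all actives have a fitted effect of over 45% in size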)
[6] = target: Estrogen receptor (Homo sapiens) (UniProt P03372); assay: qHTS assay to identify small molecule agonists of the estrogen receptor alpha (ER-alpha) signaling pathway (AID 743075; calls by dose curve;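 further: HEK293 GripTite cells with ER-alpha and UAS-driven beta-lactamase reporter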; further: potency means the concentration at half of the fitted maximal effect)
[7] = target: Estrogen receptor (Homo sapiens) (UniProt P03372); assay: qHTS assay to identify small molecule agonists of the estrogen receptor alpha (ER-alpha) signaling pathway using the BG1 cell line (AID 743079); further: nearly all actives have a fitted effect of over 20% in size; further: potency means the concentration at half of the fitted maximal effect
[8] = qHTS assay to identify small molecule antagonists of the estrogen receptor alpha (ER-alpha) signaling pathway using the BG1 cell line - cell viability counter screen (AID 743081);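 further: compound given together with 17beta-estradiol as the ER stimulus; nearly all actives have a fitted effect of over 45% in size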; further: potency means the concentration at half of the fitted maximal effect
[9] = target: Aromatase (Homo sapiens) (UniProt P11511); assay: qHTS assay to identify aromatase inhibitors (AID 743083); further: series mostly up to about 70 µM; nearly all actives have a fitted effect of over 55% in size
Chain of Aromatase (Homo sapiens) (P11511 whole entry, looked up): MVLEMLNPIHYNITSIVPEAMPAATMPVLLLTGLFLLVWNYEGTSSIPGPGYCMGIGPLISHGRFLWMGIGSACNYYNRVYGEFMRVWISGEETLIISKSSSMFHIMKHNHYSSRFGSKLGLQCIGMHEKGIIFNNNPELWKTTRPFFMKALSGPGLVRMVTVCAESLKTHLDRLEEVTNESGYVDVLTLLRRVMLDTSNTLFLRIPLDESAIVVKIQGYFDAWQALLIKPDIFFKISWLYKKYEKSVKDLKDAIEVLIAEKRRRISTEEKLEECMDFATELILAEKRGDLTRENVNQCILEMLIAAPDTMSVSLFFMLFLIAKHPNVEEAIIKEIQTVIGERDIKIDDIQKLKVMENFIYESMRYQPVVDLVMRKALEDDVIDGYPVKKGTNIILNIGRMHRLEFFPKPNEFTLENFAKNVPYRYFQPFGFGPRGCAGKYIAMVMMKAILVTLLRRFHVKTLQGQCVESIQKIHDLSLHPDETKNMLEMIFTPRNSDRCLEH

[10] = qHTS assay to identify aromatase inhibitors - cell viability counter screen (AID 743084);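 further: cells stimulated with testosterone during compound exposure; nearly all actives have a fitted effect of over 55% in size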; further: potency means the concentration at half of the fitted maximal effect
[11] = qHTS assay to identify small molecule that activate the aryl hydrocarbon receptor (AhR) signaling pathway - cell viability counter screen (AID 743086); further: nearly all actives have a fitted effect of over 45% in size; further: potency means the concentration at half of the fitted maximal effect
Method in brief: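 Cytotoxicity counter screen: CellTiter-Fluor signal (30 min, 37 C) in 4000 HepG2 cells/well carrying the DRE-luciferase reporter, following 24 h compound exposure at 37 C.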

[12] = qHTS assay to identify small molecule antagonists of the peroxisome proliferator-activated receptor gamma (PPARg) signaling pathway - cell viability counter screen (AID 743194); further: nearly all actives have a fitted effect of over 55% in size
Method in brief: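 Viability was measured as CellTiter-Glo luminescence in GeneBLAzer PPARg UAS-bla HEK293H cells. These cells had been exposed 17 h at 37 C to compounds together with rosiglitazone at 50 nM final, with the beta-lactamase readout taken in the same wells.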

[13] = qHTS assay for small molecule agonists of the antioxidant response element (ARE) signaling pathway (AID 743202; active means well fitted activation curve with a large enough effect in the signal ratio in the repeat runs, not every such curve was filed as active; inconclusive means weak or mixed curves, or effect the other way; inactive means no such curve, though single readings can be large or run the other way; the % refers to the signal ratio)
Method in brief: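 Quantitative high-throughput format in HepG2 cells bearing an integrated ARE-beta-lactamase reporter. Compound exposure lasted 16 h at 37 C, and fluorescence was read 2 h after adding LiveBLAzer B/G substrate at room temperature.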

[14] = qHTS assay for small molecule agonists of the antioxidant response element (ARE) signaling pathway - cell viability counter screen (AID 743203; calls by dose curve; further: nearly all actives have a fitted effect of over 55% in size)
Method in brief: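 Following 16 hrs of compound treatment at 37C, HepG2 cells with an ARE-controlled beta-lactamase gene were lysed with CellTiter-Glo. Luminescence was read after 30 min at room temperature.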

[15] = qHTS assay for small molecule activators of the heat shock response signaling pathway - cell viability counter screen (AID 743209); further: nearly all actives have a fitted effect of over 50% in size
Method in brief: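 Readout: CellTiter-Glo luminescence, 30 min at room temperature. System: HSE-bla HeLa cells, 1500/well, plated overnight. Treatment: compounds in DMSO, 5 h at 37 C.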

[16] = qHTS assay for small molecule activators of the heat shock response signaling pathway (AID 743210; active means well fitted activation curve with a large enough effect in the signal ratio in the repeat runs, with a control signal flat, not every such curve was filed as active; inconclusive means weak or mixed curves; the % refers to the signal ratio;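 further: HeLa cells with beta-lactamase reporter driven by heat shock elements; series mostly up to about 63 µM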)
Method in brief: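 HeLa HSE-bla cells, overnight plating; cpd in DMSO 5 h, 37 C; LiveBLAzer B/G FRET substrate 2.5 h RT; fluorescence intensity read.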

[17] = qHTS assay to identify small molecule antagonists of the estrogen receptor alpha (ER-alpha) signaling pathway using the BG1 cell line (AID 743080; calls by dose curve;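 further: BG1 cells stimulated with 17beta-estradiol alongside compound; series mostly up to about 70 µM; nearly all actives have a fitted effect of over 25% in size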)
Method in brief: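 Luciferase inhibition measured with ONE-Glo after 30 min at RT in BG1Luc4E2 cells given test compounds and 17beta-estradiol for 21.5 h at 37 C; CellTiter-Fluor viability read in the same wells beforehand.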

[18] = target: Aryl hydrocarbon receptor (Homo sapiens) (UniProt P35869); assay: qHTS assay to identify small molecule that activate the aryl hydrocarbon receptor (AhR) signaling pathway (AID 743085); further: nearly all actives have a fitted effect of over 15% in size; further: potency means the concentration at half of the fitted maximal effect;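 on activation: HG2L7.5c1 human HepG2 liver cells with stably integrated DRE-driven firefly reporter; series mostly up to about 70 µM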
Chain of Aryl hydrocarbon receptor (Homo sapiens) (P35869 whole entry, looked up): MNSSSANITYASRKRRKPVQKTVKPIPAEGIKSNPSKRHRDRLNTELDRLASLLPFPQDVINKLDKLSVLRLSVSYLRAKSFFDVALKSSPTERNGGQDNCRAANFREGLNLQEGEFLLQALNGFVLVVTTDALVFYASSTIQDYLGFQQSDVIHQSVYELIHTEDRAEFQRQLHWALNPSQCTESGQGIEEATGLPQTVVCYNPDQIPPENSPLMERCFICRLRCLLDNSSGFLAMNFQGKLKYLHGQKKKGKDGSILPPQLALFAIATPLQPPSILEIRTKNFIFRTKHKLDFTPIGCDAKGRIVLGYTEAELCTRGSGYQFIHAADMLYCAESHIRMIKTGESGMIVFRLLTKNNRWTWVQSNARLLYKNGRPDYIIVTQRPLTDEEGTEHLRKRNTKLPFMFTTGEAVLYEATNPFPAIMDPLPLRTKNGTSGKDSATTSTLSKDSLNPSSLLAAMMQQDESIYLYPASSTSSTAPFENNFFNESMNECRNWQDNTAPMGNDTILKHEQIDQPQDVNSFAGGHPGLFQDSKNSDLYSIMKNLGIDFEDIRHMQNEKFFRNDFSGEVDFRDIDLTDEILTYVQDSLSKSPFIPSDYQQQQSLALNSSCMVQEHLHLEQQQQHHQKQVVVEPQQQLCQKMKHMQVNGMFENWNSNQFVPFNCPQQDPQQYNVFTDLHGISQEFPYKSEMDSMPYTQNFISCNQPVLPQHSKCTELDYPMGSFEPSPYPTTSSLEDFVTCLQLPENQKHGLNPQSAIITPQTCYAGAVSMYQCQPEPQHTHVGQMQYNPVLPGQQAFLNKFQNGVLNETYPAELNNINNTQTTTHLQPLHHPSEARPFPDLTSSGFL
Method in brief: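 AhR agonist activity is inferred from enhanced light output of a DRE-controlled firefly luciferase reporter in HepG2 cells, measured with ONE-Glo following 24 h treatment at 37C.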

[19] = target: Peroxisome proliferator-activated receptor gamma (Homo sapiens) (UniProt P37231); assay: qHTS assay to identify small molecule agonists of the peroxisome proliferator-activated receptor gamma (PPARg) signaling pathway (AID 743094; active means well fitted activation curve with a large enough effect in the signal ratio in the repeat runs, not every such curve was filed as active; inconclusive means weak or mixed curves, or effect the other way; inactive means no such curve, though single readings can be large or run the other way; the % refers to the signal ratio; further: potency means the concentration at half of the fitted maximal effect)
Chain of Peroxisome proliferator-activated receptor gamma (Homo sapiens) (P37231 whole entry, looked up): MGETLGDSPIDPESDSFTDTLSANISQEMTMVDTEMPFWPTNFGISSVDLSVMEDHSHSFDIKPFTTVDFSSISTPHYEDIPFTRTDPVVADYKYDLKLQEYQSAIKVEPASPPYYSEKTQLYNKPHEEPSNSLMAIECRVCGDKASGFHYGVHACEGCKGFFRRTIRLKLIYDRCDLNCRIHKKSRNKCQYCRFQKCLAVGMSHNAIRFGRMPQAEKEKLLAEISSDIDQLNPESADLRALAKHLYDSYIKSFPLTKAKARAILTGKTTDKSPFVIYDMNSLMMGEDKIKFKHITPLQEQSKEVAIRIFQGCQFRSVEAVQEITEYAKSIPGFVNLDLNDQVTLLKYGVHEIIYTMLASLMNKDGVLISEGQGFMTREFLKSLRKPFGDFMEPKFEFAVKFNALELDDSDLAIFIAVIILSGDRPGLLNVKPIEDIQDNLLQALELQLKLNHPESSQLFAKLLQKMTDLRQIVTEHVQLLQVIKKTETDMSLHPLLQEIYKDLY
Method in brief: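 Compounds dissolved in DMSO were added to PPARg UAS-bla HEK293H cells for 17 h at 37C, and reporter expression was quantified by fluorescence intensity after 1 h with LiveBLAzer B/G FRET substrate.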

[20] = target: Peroxisome proliferator-activated receptor gamma (Homo sapiens) (UniProt P37231); assay: qHTS assay to identify small molecule antagonists of the peroxisome proliferator-activated receptor gamma (PPARg) signaling pathway (AID 743191; calls by dose curve; further: series mostly up to about 63 µM; nearly all actives have a fitted effect of over 30% in size)
Method in brief: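 Beta-lactamase reporter under UAS control in HEK293H PPARg-bla cells; compound treatment 17 h at 37C. Read-out: fluorescence intensity after 1 h room-temperature incubation with LiveBLAzer B/G FRET substrate.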

Compound	Potency [1]	Potency [2]	Potency [3]	Potency [4]	Potency [5]	Potency [6]	Potency [7]	Potency [8]	Potency [9]	Potency [10]	Potency [11]	Potency [12]	Potency [13]	Potency [14]	Potency [15]	Potency [16]	Potency [17]	Potency [18]	Potency [19]	Potency [20]
CC(C)CCOC(=O)c1ccc(N(C)C)cc1	inactive	inactive	inactive	inactive	inactive	inactive	11.9 µM (active)	inactive	inactive	inactive	inactive	inactive	inactive	inactive	inactive	inactive				
COC(=O)/C=C/c1ccccc1	inactive	inactive	inactive	inactive	inactive	inactive		inactive	inactive	inactive	inactive			inactive	inactive	inactive	inactive	inactive	inactive	inactive
CCOc1ccc2c(c1)C(C)=CC(C)(C)N2	inactive	33.5 µM (active)	inactive	inactive	inactive	inactive	inactive	inactive	inactive	inactive	inactive	inactive		inactive	inactive		inactive	inactive	21.3 µM (active)	inactive
O=C(O)CP(=O)(O)O	inactive	inactive	inactive	inactive	inactive	inactive	inactive	inactive	inactive	inactive	inactive		inactive	inactive	inactive	inactive	inactive	inactive	inactive	inactive
O=C(O)c1cccc(C(=O)O)c1	inactive	inactive	inactive	inactive	inactive	inactive	inactive	inactive	inactive	inactive	inactive	inactive		inactive	inactive	inactive	inactive	inactive		inactive
c1ccc2cc3c(ccc4ccccc43)cc2c1	inactive	inactive	inactive		inactive	55.1 µM [activator] (active) and inactive	54.6 µM (active) and 48.6 µM (active)	inactive	inactive	inactive	inactive	inactive		inactive	inactive	inactive	inactive	4.34 µM (active) and 6.86 µM (active)		inactive
O=C1NCC2(CCN(CCc3ccccc3)CC2)O1	inactive	inactive	inactive	inactive	inactive	inactive	29.8 µM (active)	inactive	inactive	inactive	inactive	inactive		inactive	inactive	inactive	inactive	inactive	inactive	inactive
Cc1cc(C2(c3cc(C)c(O)cc3C)OS(=O)(=O)c3ccccc32)c(C)cc1O	54.5 µM (active)	inactive	inactive	1.74 µM [inconclusive] (active)	inactive	1.38 µM [inconclusive] (active) and inactive	864 nM (active) and 10.9 µM (active)	27.3 µM (active) and 24.3 µM (active)		21.7 µM (active) and 24.3 µM (active)	19.3 µM (active) and 21.7 µM (active)	inactive		inactive	inactive		inactive	30.6 µM (active) and inactive	inactive	inactive
CN1C(=O)c2ccc([N+](=O)[O-])cc2C1=O	inactive	inactive	inactive	inactive		inactive	inactive	inactive	inactive	inactive	inactive			inactive	inactive	inactive	inactive	inactive		inactive
NC(N)=Nc1nc(CSCC/C(N)=N/S(N)(=O)=O)cs1	inactive	inactive	inactive	inactive	inactive	inactive	inactive	inactive	inactive	inactive	inactive	inactive	inactive	inactive	inactive	inactive	inactive		inactive	inactive
CC(=O)N[C@@H](CS)C(=O)O	inactive	inactive	inactive	inactive	inactive	inactive	inactive	inactive	inactive	inactive	inactive	inactive	inactive	inactive	inactive	inactive	inactive	inactive	inactive	inactive
